HSP90 inh = inhibitors of HSP90 luciferase refolding in rabbit reticulocyte lysate; 290,000 compounds, 0.91% hits; inhibition, % at 5.6 µM; luciferase refolding luminescence, 3 h;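 active = inhibition above the screen-wide mean plus 3 SD, computed separately per campaign, cut at about 16% in these data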;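 note: 0% = DMSO wells and 100% = 60 µM geldanamycin wells; inhibitors lower the luminescence because luciferase stays unfolded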
AHR act = activators of human aryl hydrocarbon receptor; 320,000 compounds, 2.5% hits; AHR-responsive luciferase reporter cells, luminescence; activation, % at 5 µM; AID 2796; P35869; in the data active = activation above about 47%;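 note: 0% = vehicle wells and 100% = reference agonist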
HSF-1 act = increases HSF-1 driven luciferase reporter signal. NIH3T3-HGL HSF-1 luciferase reporter, MG132, 8 h; 100% = twice DMSO control signal. activation, % at 9 µM. 300,000 compounds, 1.7% hits;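 active = mean replicate activation of at least 50% with a set share of replicates each reaching 50%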;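 note: 0% = median of the neutral control wells and 100% = twice that signal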
FXN GAA850 act = activators of GAA850 frataxin (FXN) promoter | HEK293 lucGAA850 FXN promoter luciferase reporter, 24 h; percent of 10 µM SAHA response | activation, % at 6 µM | 360,000 compounds, 0.56% hits;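 active = activation above the average of all compounds screened plus 3 SD, cutoff fixed separately per campaign, cut at about 7.5% in these data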;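 note: 0% = DMSO wells and 100% = 10 µM SAHA wells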
HSF1 inhib = HSF1 inhibition | 300,000 compounds, 0.77% hits | NIH3T3-HGL HSE-luciferase, MG132-induced, luminescence 8 h; stronger effect = lower value | AID 2098 | activity change, negative = inhibition, % at 7.5 µM (by protocol);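 active = more than half of replicate wells show activity change below -50%, luminescence cut by over half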;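 note: luciferase reports HSF-1 transcriptional activity via heat shock element; 0% = median of DMSO wells and -100% = zero luminescence signal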
DAX1 inh = NR0B1 (DAX1) inhibition. HEK293 Gal4-DAX1 luciferase reporter, luminescence. P51843. 340,000 compounds, 0.99% hits. inhibition, % at 6.75 µM;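 active = inhibition above the mean over all tested compounds plus 3 SD, cut at about 4.2% in these data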;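 note: 0% = DAX1-transfected cells with DMSO and 100% = empty-vector control cells with DMSO; inhibition shows as a rise in luminescence from relieved DAX1 repression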
Target sequence (P51843 207-470 limits assumed): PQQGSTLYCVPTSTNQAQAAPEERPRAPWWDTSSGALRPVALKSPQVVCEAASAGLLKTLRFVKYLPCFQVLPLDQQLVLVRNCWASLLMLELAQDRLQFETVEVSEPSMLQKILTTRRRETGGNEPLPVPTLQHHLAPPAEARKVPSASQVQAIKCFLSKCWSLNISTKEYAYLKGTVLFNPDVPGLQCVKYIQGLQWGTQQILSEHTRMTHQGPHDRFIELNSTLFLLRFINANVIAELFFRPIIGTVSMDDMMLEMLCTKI
* marks the source's active call; other numbers are inactive results; u = inconclusive; x = no result given. The list is not random: actives were taken first. Their share in the collection is about 5.9%.

SMILES	HSP90 inh	AHR act	HSF-1 act	FXN GAA850 act	HSF1 inhib	DAX1 inh
Cc1cccc(NC(=O)C[n+]2ccccc2)c1	-4.0	1.8	-16.6	-0.7	8.0	1.7
O=C(COC(=O)c1cccc(S(=O)(=O)N2CCCC2)c1)Nc1ccccc1C(F)(F)F	x	x	x	0.6	x	-0.2
C=CCOc1ccc(CNc2ccc(NC(=O)CCC)cc2)cc1OCC	0.5	2.0	x	2.6	x	4.5*
Cc1ccc(OCc2nc(-c3ccccn3)no2)cc1	5.0	2.2	63.0*	5.2	40.9	0.5
c1ccc(CCn2nnc3ccccc32)cc1	-0.5	17.1	45.7	5.6	29.3	6.3*
Nc1nonc1-n1nnc(C(=O)N/N=C/c2cccc(F)c2)c1CN1CCCCCC1	x	0.9	-59.2	0.8	u	4.7*
CN(C)C1=NC(=O)/C(=C/c2ccc(-c3ccc(S(N)(=O)=O)cc3)o2)S1	-4.4	23.8	10.8	x	-1.6	x
CCOC(=O)c1c(C)n(C)c2ccc(OC)c([N+](=O)[O-])c12	2.5	55.5*	1.0	3.1	-0.7	-0.2
Cn1cc(/C=N/NC(=O)c2cccc([N+](=O)[O-])c2)c2ccccc21	3.1	68.8*	-1.8	-2.1	-1.3	-0.8
O=C(Nc1ccc(Cl)cc1)Nc1ccccc1CC[N+](=O)[O-]	-1.6	67.3*	x	0.7	x	0.7
Oc1ccc(-c2csc(Nc3ncccn3)n2)c(O)c1	4.9	-9.4	49.8	3.1	27.6	2.5
CC12CCC(=O)N1C(C(=O)Nc1cccc3ccccc13)CS2 (stereo unspecified)	x	10.7	70.0*	2.5	40.2	-0.2
O=C(c1ccco1)N1N=C(c2cccs2)CC1c1ccccc1O (stereo unspecified)	2.9	10.9	16.3	1.4	9.9	-0.5
[O-][n+]1ccc(C(O)c2ccccc2)cc1 (stereo unspecified)	-3.0	-0.1	22.3	-0.1	1.4	5.1*
N/C(=N\OC(=O)CCCc1ccccc1)c1ccccc1Cl	1.2	-2.6	-2.2	3.4	7.9	1.4
COC(=O)c1ccc2c(c1O)C(=O)c1ccccc1C2=O	6.2	12.7	99.5*	5.1	58.6	0.0
Cc1cccc(C(=O)NNc2ncnc3c2cnn3C)c1	-2.7	7.9	3.1	-0.5	2.2	-0.7
CCc1ccc2nc(NC(=O)C3CSC4(C)CCC(=O)N34)sc2c1 (stereo unspecified)	x	66.5*	13.1	3.3	14.4	0.3
Cc1ccc(C(=O)N2CCN(Cc3ccc4c(c3)OCO4)CC2)cc1C	8.7	-0.6	-1.2	1.1	0.8	-0.7
Cc1ccc(C(=O)Nn2c(N)c(S(=O)(=O)c3ccc(C)cc3)c3nc4ccccc4nc32)cc1	5.7	-1.6	8.7	1.4	2.8	-0.3
COCCNC(=O)CN(C(=O)CCC(=O)Nc1ccccn1)c1cc(C)ccc1C	-2.6	-0.4	-3.6	1.1	-4.7	1.2
O=C(Nc1cccnc1)C1OCCc2ccccc21 (stereo unspecified)	0.6	2.9	-16.0	1.0	2.3	0.8
CN(C)CCCn1c(=S)[nH]c2ccccc2c1=O	2.6	-0.3	-11.3	2.3	-3.7	-0.7
Cc1ccc(NC(=O)Nc2cccc(C)n2)c(C)c1	-1.0	56.3*	23.4	4.7	19.8	2.3
O=C(Nc1ccc2ccccc2c1)c1ccccc1Cl	x	x	x	-0.5	x	2.3
SMILES	HSP90 inh	AHR act	HSF-1 act	FXN GAA850 act	HSF1 inhib	DAX1 inh
N#Cc1ccc(C(=O)OCC(=O)N2CCCCCC2)cc1	x	x	x	3.2	x	0.5
CCN1CCCC1CNS(=O)(=O)c1ccc(F)c(Cl)c1 (stereo unspecified)	-5.0	-1.6	3.4	1.4	2.3	4.4*
COc1ccc(NC2CCCN(C(=O)C3=NNC(=O)CC3)C2)cc1 (stereo unspecified)	x	x	x	-0.3	x	0.4
CC(=O)N(c1ccc2oc(=O)sc2c1)S(=O)(=O)c1ccc(C(=O)O)cc1	-3.0	-4.6	-64.7	-0.9	-59.8*	0.6
Cc1cc(N/N=C/c2ccc(N(C)C)cc2)c2ccccc2n1	2.2	49.2*	-12.8	1.2	1.8	-0.9
COCCC1CCCCN1C(=O)c1ccc(OC2CCN(C(C)=O)CC2)c(OC)c1 (stereo unspecified)	-2.0	-1.3	-8.5	0.6	0.2	1.1
O=S(=O)(NCC1NCCc2ccccc21)c1ccccc1 (stereo unspecified)	-0.3	2.7	-3.0	2.7	6.6	8.3*
CN(C1CCCCC1)S(=O)(=O)c1ccc2c(c1)c(=O)c(C(=O)NCCN1CCCC1)cn2C	0.7	-1.2	-0.1	0.9	-2.5	1.5
O=C(/C=C/c1ccc(F)cc1)Nc1nc2ccccc2[nH]1	0.6	6.9	54.8*	x	10.4	x
COc1cccc(-c2cc3c(-n4cccc4)ncnc3o2)c1	7.5	56.0*	-7.4	2.7	-9.2	0.2

Bioassay records as filed in PubChem BioAssay.
